Screens: PubChem, National Center for Advancing Translational Sciences (NCATS)
Compounds with a hit are over-represented: about 5% of the library has one in this group of screens.
Vaccinia mCherry: qHTS for Stage-Specific Inhibitors of Vaccinia Orthopoxvirus: mCherry Reporter Primary qHTS; Vaccinia virus mCherry reporter infection, fluorescence; Potency, µM (highest dose often 36.5 µM), for inactives: at the highest dose activity change, negative = inhibition, most hits filed as inhibitors; hit rate 0.63% among 310,000; AID 720579, 2013; calls by dose curve; tested in A549 cells; also: potency is read from the fitted curve at half-maximal effect; nearly all actives have a fitted effect of over 35% in size
TbPYK inhibitor: qHTS of Trypanosoma Brucei Inhibitors; Potency, µM (top dose mostly 76.8 µM), for the others: at the highest dose activity, negative = inhibition, actives largely listed as inhibitors; hit rate 0.12% among 410,000; pyruvate kinase (Trypanosoma brucei), Q57TT1; TbPYK enzyme, Kinase-Glo Plus ATP luminescence, 45 min; also: potency is read from the fitted curve at half-maximal effect; nearly all actives have a fitted effect of over 50% in size
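Quantitative HTS: titrated library compounds versus trypanosomal pyruvate kinase in TEA buffer (pH 7.2) containing KCl, MgCl2, BSA and Tween-20. Reactions were initiated with ADP, 130 uM final. Kinase-Glo Plus luminescence was read after 45 min at RT.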
LmPK inhibitor: qHTS Assay for Inhibitors of Leishmania Mexicana Pyruvate Kinase (LmPK); Q27686; purified LmPK, Kinase-Glo ATP luminescence, 1 h; Potency, µM (titrated, usually from 57.5 µM), for the others: at the highest dose activity change, negative = inhibition, hits mostly inhibitors; hit rate 0.37% among 290,000; AID 1721, 2009; also: potency is read from the fitted curve at half-maximal effect
Target sequence (Q27686 whole entry, looked up): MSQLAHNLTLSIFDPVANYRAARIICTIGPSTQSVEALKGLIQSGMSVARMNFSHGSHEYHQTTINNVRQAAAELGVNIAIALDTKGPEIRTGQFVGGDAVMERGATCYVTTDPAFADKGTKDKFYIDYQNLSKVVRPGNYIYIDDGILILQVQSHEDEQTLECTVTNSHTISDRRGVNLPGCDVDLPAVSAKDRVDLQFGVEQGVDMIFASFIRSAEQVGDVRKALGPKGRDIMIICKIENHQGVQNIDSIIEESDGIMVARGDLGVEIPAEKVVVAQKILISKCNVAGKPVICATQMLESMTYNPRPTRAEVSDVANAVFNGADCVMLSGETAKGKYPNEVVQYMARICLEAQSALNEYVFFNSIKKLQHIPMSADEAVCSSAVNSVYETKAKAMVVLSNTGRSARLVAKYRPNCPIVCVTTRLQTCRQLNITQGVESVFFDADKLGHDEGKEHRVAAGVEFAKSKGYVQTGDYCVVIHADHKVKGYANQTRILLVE
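In 50 mM imidazole pH 7.2 with 7 mM MgCl2, LmPK (0.1 nM) turned over PEP (0.5 mM) and ADP (0.1 mM) for 1 h at room temperature. Luciferase read-out of ATP.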
Vaccinia Venus: qHTS for Stage-Specific Inhibitors of Vaccinia Orthopoxvirus: Venus Reporter Primary qHTS; Potency, µM (titrated, usually from 36.5 µM), for inactives: at the top dose activity change, negative = inhibition, actives largely listed as inhibitors; hit rate 0.46% among 330,000; Vaccinia virus Venus reporter expression, fluorescence; AID 720580, 2013; calls by dose curve; tested in A549 cells; also: potency is read from the fitted curve at half-maximal effect; nearly all actives have a fitted effect of over 30% in size
HCMV inh: qHTS Assay for inhibitors of the human cytomegalovirus (HCMV). HFF cells, HCMV-luciferase reporter, 72 h; stronger effect = lower value. activity change, negative = inhibition, % at 57.5 µM. hit rate 4.5% among 410,000. AID 1259415, 2018; in the data active = activity change below about -60%; inconclusive = no clear call, values can overlap the other calls; inactive = above about -39%
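Human foreskin fibroblasts infected with luciferase-reporter HCMV at MOI 1 PFU/cell, compounds at two doses. Luciferase measured 72 h post infection; normalized to buffer-only basal and Salinomycin (10uM) controls.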
Starred values were filed as active, the others as inactive; i = inactive; ? = inconclusive; . = no result given; ! = not active in a repeat. Unless noted, calls follow the shape of the dose curve; as a rule, active = well fitted curve in the direction sought with a large enough effect; inconclusive = small, poorly fitted or top-dose-only effect, or another doubt; inactive = no such curve, though single readings can be large; an effect the other way counts as inactive or inconclusive. % is scaled to controls: 0 for no effect and ±100 for the full control effect.

SMILES	Vaccinia mCherry	TbPYK inhibitor	LmPK inhibitor	Vaccinia Venus	HCMV inh
O=C(O)CN1C(=O)C2(OCCO2)c2cc(Br)ccc21	-15%	0%	.	-9%	39
CCOC(=O)N1CCN(Cc2nc3cc(NC(=O)c4ccccc4Cl)ccc3n2C(C)C)CC1	-17%	-6%	.	?	-90*
N#C/C(=C(/O)COC(=O)c1ccc(O)cc1)c1nc2ccccc2[nH]1	i	-12%	-1%	-12%	-2
CCCCC(=O)/C=C/n1c(=S)oc2ccccc21	-13%	2%	-10%	-13%	-101*
COc1ccc(C)cc1NC(=O)C(Sc1nnc(Nc2cc(C)ccc2OC)s1)c1ccccc1 (stereo not given)	?	-18%	-1%	-23%	?
O=C(NCCCN1CCOCC1)NC12CC3CC(CC(C3)C1)C2	.	-8%	-1%	-26%	-24
Cc1nnsc1S(=O)c1ccc(Br)cc1 (stereo not given)	.	6%	11%	.	-63*
Cc1ccc(S(=O)(=O)N2CCOC2CNC(=O)C(=O)NCCc2c[nH]c3ccccc23)cc1 (stereo not given)	.	2%	2%	.	-80*
CSc1ccc(CCNC(=O)CCc2c(C)nc3ncnn3c2C)cc1	4%	3%	.	0%	10
CC(=O)c1ccc(N2CCC(c3cc(-c4ccc(Cl)cc4Cl)n[nH]3)CC2)c([N+](=O)[O-])c1	.	-12%	-1%	.	-60*
Cc1csc(NC(=O)C2CCN(S(=O)(=O)c3ccccc3F)CC2)n1	-15%	-19%	3%	-4%	-60*
COc1cc(CCC(=O)Nc2c(C(=O)N3CCN(c4ccccc4OC)CC3)oc3ccccc23)on1	?	0%	-9%	-11%	-13
O=C(NCc1cccnc1)c1nc(-c2ccc(C(F)(F)F)cc2)no1	-9%	3%	2%	-19%	-61*
Cc1cc(NC(=O)Cn2cc([N+](=O)[O-])cn2)n(Cc2ccc(F)cc2)n1	0%	-3%	4%	-3%	-14
COc1cc(C[C@@H]2C(=O)OC[C@H]2Cc2ccc(OC)c(OC)c2)ccc1O	?	-8%	.	?	-90*
CCCc1cc(-c2n[nH]c(=S)n2CC)cs1	-15%	8.9µM*	?	-10%	13
COc1ccc(-n2ncc3c2CC(C)(C)CC3NC(=O)CCN2CCCC2=O)cc1 (stereo not given)	.	6%	-2%	.	-8
COc1ccc(C(=O)Nc2ccnn2C2CCN(Cc3ccc4nonc4c3)CC2)cc1	.	1%	5%	.	-94*
O=C(N/N=C/c1ccccc1)c1[nH]ncc1Br	1%	?	13µM*	0%	-40
CC(C)Oc1ccc(C(=O)Nc2nc3c(s2)CC(C(C)(C)C)CC3)cc1 (stereo not given)	i	2%	.	-18%	?
NC(=O)c1ncc(C(F)(F)F)cc1Oc1cccc(C(F)(F)F)c1	.	-6%	1%	-14%	-30
COc1cc(SC)ccc1C(=O)Nc1nc2ccccc2[nH]1	-22%	?	-22%	-15%	-98*
CCCCN(C=O)c1c(CC)nc2c(OCc3ccc(Cl)cc3)cccn12	6%	4%	.	-15%	-3
CC1(C)C(=O)Nc2ccccc2N1C(=O)COC(=O)/C=C/c1ccc(OC(F)F)cc1	-12%	-6%	.	-6%	-32
C#CCOc1c(Br)cc(C2C(C(=O)OC)=C(C)NC3=C2C(=O)c2ccccc23)cc1OCC (stereo not given)	-27%	4%	.	-11%	-63*
SMILES	Vaccinia mCherry	TbPYK inhibitor	LmPK inhibitor	Vaccinia Venus	HCMV inh
Cc1ccc2nc(/C(C#N)=C/c3ccc(-c4cccc([N+](=O)[O-])c4)o3)[nH]c2c1	0%	4%	0%	-16%	-62*
CCS(=O)(=O)c1nc(S(=O)(=O)c2ccc(Cl)cc2)c(N2CCCC2)s1	.	-5%	1%	.	-20
CC1=[N+](C)c2ccc3ccccc3c2C1(C)C	.	-9%	2%	.	-84*
c1coc(CNc2ncnc3[nH]ncc23)c1	6.3µM*!	2%	-4%	?	-6
CCN1CCc2c(sc(-n3cccc3)c2C(C)NC(=O)Nc2ccc(Br)cc2)C1 (stereo not given)	-14%	2%	.	-16%	-15
O=C(Cn1nc(C(F)(F)F)cc1C1CC1)Nc1ccccc1F	-5%	2%	2%	-2%	?
COc1cc(C(=O)N2CCN(c3ncnc4sc(C)c(C)c34)CC2)cc(OC)c1OC	?	1%	-3%	?	-79*
Cc1ccccc1-c1cc2c(nn1)-c1ccccc1C2=O	-13%	-20%	5µM*	1%	95
Cc1ccc(-c2cc(C(=O)N3N=C(C(F)F)CC3(O)C(F)F)c3ccccc3n2)cc1C (stereo not given)	-24%	-2%	1%	?	-89*
Cc1nnc(SCC(=O)Nc2cccc(S(=O)(=O)N3CCCCC3)c2)s1	.	-2%	.	.	0
Cc1ccc(Sc2cc(C(=O)NCCCN(C)C)c3ccccc3n2)cc1	i	-6%	0%	?	-39
O=C(CSc1nccn1-c1ccc(F)cc1)Nc1ccc(OC(F)(F)F)cc1	i	3%	.	-18%	-68*
CCN(CC(=O)Nc1c(F)cccc1F)C(=O)/C=C/c1ccc2ccccc2n1	-12%	6%	.	-2%	-3
O=C(O)c1cccc(NC(=O)c2ccc3c(c2)C(=O)N(c2ccccc2)C3=O)c1	-12%	5%	-8%	-8%	26
Cc1ccnc(NC(c2cc(C)ccc2O)c2ccc3cccnc3c2O)c1 (stereo not given)	-7%	50%	.	-9%	110
Cc1nc(NCc2ccco2)c2c3c(sc2n1)CCC3	.	-1%	-4%	-5%	-70*
O=C(OCCC1Oc2cccnc2NC1=O)c1ccc([N+](=O)[O-])cc1 (stereo not given)	.	.	1%	.	7
Oc1ccc(/C=C/c2ccc3ccccc3n2)cc1	?	?	7.1µM*	-22%	-68*
O=C(Cc1cccc(F)c1)Nc1ccc2c(c1)CCC2	-9%	-1%	2%	-12%	-98*
CCCSc1ncc(Cl)c(C(=O)Nc2ccc(S(=O)(=O)N3CC(C)OC(C)C3)cc2)n1 (stereo not given)	.	3%	-4%	.	-68*
O=C(Nc1cccc(F)c1)NC1(C(=O)N2CCC(O)CC2)CCCCC1	i	-5%	2%	-8%	-99*
C/C(=N\NC(=O)CSCc1ccccc1Cl)c1cc(O)ccc1O	.	-10%	2%	.	-3
Cc1[nH]ccc2cc3nc4ccccc4c3cc12	?	-2%	.	?	-72*
